Only a selection was taken, and hits are over-represented in it overall.
mcGAS MS inh: mouse cGAS inhibition by mass spec; Q8C6L5; 0.18% of 130,000 active; AID 1259397; inhibition, % at 12.5 µM; recombinant mouse cGAS, cGAMP by RapidFire MS;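 active = inhibition of cGAS enzyme activity at or above 60%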;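 also: enzyme stimulated by 45 bp dsDNA with ATP and GTP substrates; cGAMP share of summed cGAMP plus half ATP and half GTP signals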
Target sequence (Q8C6L5 whole entry, looked up): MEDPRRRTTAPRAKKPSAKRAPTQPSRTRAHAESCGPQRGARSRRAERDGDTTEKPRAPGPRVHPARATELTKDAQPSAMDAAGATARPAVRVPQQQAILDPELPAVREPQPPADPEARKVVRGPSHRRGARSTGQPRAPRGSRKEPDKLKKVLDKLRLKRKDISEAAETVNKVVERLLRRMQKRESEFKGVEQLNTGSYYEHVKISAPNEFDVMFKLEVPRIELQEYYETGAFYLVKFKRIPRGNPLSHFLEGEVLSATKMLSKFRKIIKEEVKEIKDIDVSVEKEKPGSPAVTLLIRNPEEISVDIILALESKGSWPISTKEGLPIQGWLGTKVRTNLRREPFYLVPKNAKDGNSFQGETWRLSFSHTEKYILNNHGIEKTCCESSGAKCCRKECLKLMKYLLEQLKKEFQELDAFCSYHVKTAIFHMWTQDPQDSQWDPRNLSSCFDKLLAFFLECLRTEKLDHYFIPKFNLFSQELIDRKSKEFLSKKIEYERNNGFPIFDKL
Active calls of the source: *.

SMILES | mcGAS MS inh
CC1ON=C(c2ccco2)N(C/C=C/c2ccccc2)C1=O (stereo not drawn) | 46
CC(C(=O)Nc1ccc(Cl)cn1)N(C)Cc1ccsc1 (stereo not drawn) | 83*
Cc1ccc(-c2cnc(CCC(=O)N3CCc4ccccc4C3)o2)cc1C | 78*
O=C1Oc2ccccc2C2c3sc(=O)[nH]c3SCC12 (stereo not drawn) | 91*
Cc1cc(C(C)(C)C)cc(C)c1S(=O)(=O)N1CCN(C(=O)c2nccnc2N)CC1 | -3
C=CCn1c(=O)c2c(nc3n2CCN3c2cccc(C)c2C)n(C)c1=O | -5
Cc1nn2cc(CNC(=O)CN3CCOc4ccccc4C3)nc2s1 | -16
O=C(CCl)Nc1nc(-c2c[nH]c3ccccc23)cs1 | 72*
O=C(Cc1ccon1)NC(c1ccccc1F)C1CCCC1 (stereo not drawn) | -15
Cc1ccccc1CN1C(=O)C(C)Sc2ccccc21 (stereo not drawn) | 24
CC(=O)c1ccc(N(C)C)cc1OCc1ccccc1F | 3
Cn1nc(C(=O)NNC(=O)CCc2ccc3c(c2)OCO3)c2ccccc2c1=O | 2
Fc1ccc(OCc2nnc3n2NCCS3)c(F)c1 | -2
Cc1cc(N2C(=O)c3oc4ccc(F)cc4c(=O)c3C2c2cccc([N+](=O)[O-])c2)no1 (stereo not drawn) | -8
O=C(NC1(c2ccc(F)cc2)CCCC1)c1cccs1 | -2
O=c1c2cc([N+](=O)[O-])ccc2nc2n1CCC2=Cc1ccccc1 | 1
CC1Sc2ccc(-c3ccco3)cc2N(Cc2ccccc2Cl)C1=O (stereo not drawn) | 69*
O=C(Nc1ccc(Cl)cc1F)c1cccc(CN2CCCC2=O)c1 | -4
O=S(=O)(c1ccccc1NC(C1CC1)C1CC1)C(F)(F)F | -19
CCN(CC)CCNc1nc2c(F)cccc2s1 | -29
CC1C(c2ccccc2)=[N+]([O-])C(C)(c2ccc(F)cc2)N1O (stereo not drawn) | -9
Cc1cc(N2C(=O)c3oc4ccccc4c(=O)c3C2c2cccc(F)c2)no1 (stereo not drawn) | 84*
Cc1nc2ccccc2c(C)c1CC(=O)NCCCn1ccnc1 | -7
CCC1CN(C(=O)C2CCN(C(=O)N3CCCC3)CC2)C(CC)CN1Cc1ccccc1 (stereo not drawn) | -2
COc1cccc(C2CNC3(CCCC3)c3[nH]c4ccccc4c32)c1OC (stereo not drawn) | 6
SMILES | mcGAS MS inh
Cc1nc(CCN)cc(N2CCC(N3CCCC3)CC2)n1 | -12
CNc1cc(Nc2ccccc2)c2c3c(onc13)-c1ccccc1C2=O | 2
CC(C(=O)Nc1ccc(Cl)cn1)N(C)CC(=O)Nc1c(Cl)cccc1Cl (stereo not drawn) | -7
Nc1c(C=C2C=CC(=O)C=C2)c(=O)nc2sc(-c3ccccc3Cl)nn12 | 50
CCOc1cccc(CN2CCC(C(=O)Nc3ccc(-n4nc(C)cc4C)cc3)CC2)c1 | -1
Cc1cc(Nc2ccc3c(n2)C(=O)N(CC(=O)NCc2ccccc2F)C3)n(C)n1 | 7
CC1=C(c2ccc(Cl)cc2)[N+](=O)C(C)(c2ccc(Br)cc2)N1[O-] (stereo not drawn) | 90*
COc1cc([N+](=O)[O-])ccc1N=Cc1nc(-c2ccccc2F)oc1O | -11
Cc1cccc(Cn2cc(C(=O)O)c(S(=O)(=O)N3CCOCC3)n2)c1 | -5
O=c1[nH]c2ccc(S(=O)(=O)Nc3ccc4cn[nH]c4c3)cc2s1 | 5
CC(=O)OC[C@H]1O[C@@H](Oc2cc(OC(C)=O)c3c(=O)cc(-c4ccc(OC(C)=O)cc4)oc3c2)[C@H](OC(C)=O)[C@@H](OC(C)=O)[C@@H]1OC(C)=O | -4
CC(C)(O)CCOc1ccccc1S(=O)(=O)C(F)(F)F | 72*
CCC(SCc1cc2c(cc1Br)OCCO2)C(=O)Nc1cc(C)on1 (stereo not drawn) | -11

Screens deposited in PubChem by Fisher Drug Discovery Resource Center.
